Hits are enriched below; roughly 7.9% of the tested compounds scored in any of these assays.
HCV inhibitor: blocks hepatitis C virus. 3.4% of 340,000 active. Huh7.5.1 HCVcc-Cre infection, luciferase reporter, 44 h. AID 651820. Potency, µM (series often up to 41.8 µM), hits mostly inhibitors; active = well fitted inhibition curve with a large enough effect; inconclusive = small, poorly fitted or top-dose-only effect, or another doubt; inactive = no such curve, though single readings can be large or run the other way
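HCVcc-Cre virus at an moi near 0.5 was added right after compound to cells cultured 4 h from seeding (1,000 cells/well). Luciferase activity was determined 44 h later, 15 min after substrate addition at RT.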
HCMV antiviral: human cytomegalovirus inhibition | HFF cells, HCMV-luciferase reporter, 72 h; stronger effect = lower value | activity change, negative = inhibition, % at 57.5 µM | 4.5% of 410,000 active | AID 1259415; in the data active = activity change below about -60%; inconclusive = no clear call, values can overlap the other calls; inactive = above about -39%
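Steps: HFFs plated, 16 h 37C; compounds added; HCMV-luciferase added to MOI 1 PFU/cell; 72 h 37C; OneGlo reagent, 5 min room temperature; luminescence read, normalized to controls.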
MARV entry inh: Marburg virus entry inhibition; Marburg virus pseudotyped entry inhibition, cell reporter; Potency, µM (doses to about 37.8 µM), hits mostly inhibitors; 1.8% of 300,000 active; calls by dose curve; tested in HEK293 cells
Lassa entry inh: inhibitors of Lassa virus binding or cell entry | Lassa virus pseudotype entry inhibition, cell reporter | Potency, µM (titrated, usually from 37.9 µM), actives largely listed as inhibitors | 1.2% of 300,000 active | AID 540256; calls by dose curve; tested in HEK293 cells; also: nearly all actives have a fitted effect of over 50% in size
FMDV inh: antivirals against foot and mouth disease virus. Potency, µM (highest dose often 57.9 µM), hits mostly inhibitors. AID 1159524. 1.2% of 410,000 active. FMDV antiviral cell-based qHTS; calls by dose curve; tested in HEK293T cells; also: read-out not given here; nearly all actives have a fitted effect of over 45% in size
Numbers stand for hits; - = inactive; ? = inconclusive; . = no result shown; + = active, no number.

SMILES	HCV inhibitor	HCMV antiviral	MARV entry inh	Lassa entry inh	FMDV inh
Cc1sc2nc(CN3CCOCC3)nc(NS(=O)(=O)c3cc(Cl)ccc3Cl)c2c1C	-	-106	.	.	-
O=C(c1ccc2c3c(cccc13)CC2)C1CCCN(C(=O)c2cccnc2)C1 (stereo not given)	-	?	.	.	-
COc1ccc(C)cc1-n1c(SCC(=O)NCC2CCCO2)nc2c([nH]c3ccccc32)c1=O (stereo not given)	8.91µM	-	?	-	-
Cc1cc(C=C2C(=O)c3ccccc3C2=O)c(C)n1-c1ccc(C(=O)O)cc1	-	-	?	?	-
NC(Cc1ccc(N(CCCl)CCCl)cc1)C(=O)O (stereo not given)	.	.	5.8µM	2.91µM	-
Cc1ccc(C)c(N2CCN(C(=O)CCC(=O)N3CCOc4ccc(Cl)cc43)CC2)c1	10µM	-80	.	.	-
CCN(CC)CCCNC(=O)c1cc(Cl)c(NC(=O)C2=C(C)OCCS2)cc1OC	11µM	-	?	-	-
O=C(Nc1ccc(Cl)c(C(F)(F)F)c1)C1CCCN(S(=O)(=O)c2cccc3cccnc23)C1 (stereo not given)	.	-	.	5.62µM	?
Cc1cc(N2CCN(C)CC2)nc2ccc(NC(=O)Nc3ccc(F)cc3)cc12	.	-	.	?	-
C/C(=N\NC(=S)NCc1ccccc1)c1ccc(C)o1	?	-107	-	?	-
CC(C)(C)CC(C)(C)NC(=O)C(Nc1ccccc1)c1ccccc1F (stereo not given)	.	-	.	.	.
Oc1ccc(Cl)cc1-c1cc(-c2ccccc2Cl)[nH]n1	13µM	-	-	-	-
Cc1ccc(S(=O)(=O)c2nc(NCCN(C)C)sc2Cl)cc1	-	?	?	-	-
Clc1ccc(-n2ncc3c(N4CCCC4)ncnc32)cc1	-	-66.1	?	?	10µM
Cc1ccc(-n2ncc(C(=O)Nc3cc(Cl)ccc3Cl)c2C2CCNCC2)cc1	12.6µM	-87.2	?	?	-
CN1CCN(c2ccc(NC(=O)c3ccc4c(c3)OCO4)cc2)CC1	-	-	?	-	-
O=C(CC(=O)c1ccccc1)Nc1ccc2c(c1)OCCO2	-	-	?	8.9µM	-
COC(=O)c1ccc(-c2cccc3c2OC(CNC(=O)c2ccc4c(c2)OCCO4)C3)nc1 (stereo not given)	.	.	.	.	-
C[N+](C)(C)CCC(=O)c1cccc2ccccc12	.	.	4.5µM	.	-
N=c1c2c(n(Cc3ccc(Cl)c(Cl)c3)c3c1CCC3)CCCC2	?	-86.4	?	?	?
CCn1cc(C(=O)N[C@@H](CC(C)C)C(=O)NCCCn2ccnc2)c(=O)c2cc3c(cc21)OCO3	-	-	.	.	-
COc1cc2c(cc1NC(=O)CSc1nccn1C)oc1ccccc12	2.8µM	-	?	?	-
CCNc1ncc2nc(-c3cccs3)c(=O)n(Cc3cccc(OC)c3)c2n1	.	.	.	.	-
Cc1cccc(NC(=O)c2cccc(N3C(=O)C4C5C=CC(C6CC56)C4C3=O)c2)c1 (stereo not given)	11µM	-	?	-	16µM
Cc1cc2c(cc(C(=O)OC(C(=O)NC3CCCCC3)C(C)C)n2C)o1 (stereo not given)	16µM	?	.	.	-
SMILES	HCV inhibitor	HCMV antiviral	MARV entry inh	Lassa entry inh	FMDV inh
CCOC(=O)CSc1nc2cc3c(cc2c(=O)n1CCCC(=O)NCCc1ccc(OC)c(OC)c1)OCO3	.	-	.	?	-
COc1ccc(CNC(=O)c2ccc3c(c2)CCN3S(=O)(=O)c2ccccc2)cc1	.	-	-	?	-
COc1cc(OC)c(C=CC(=O)c2ccccc2O)c(OC)c1	?	-64.0	?	-	-
CC1(C)Cc2c(sc3c2c(N)nc(=S)n3Cc2ccccc2)CO1	.	-	.	.	.
CC1(C)N=C(SCC(=O)Nc2ccccc2)C(c2ccc(Cl)cc2)=N1	?	-66	?	?	18µM
CC1CCCN(Cc2cccc(Oc3ccccc3)c2)C1 (stereo not given)	-	-98	?	-	.
COC(=O)c1ccccc1NC(=S)N(Cc1ccc2c(c1)OCO2)Cc1cc2cc(C)ccc2[nH]c1=O	?	?	?	-	-
COc1ccc(C(=O)Nc2nc(C)c3cc4c(cc3n2)OCO4)cc1	?	-	?	-	25µM
N#C/C(=C\c1ccccc1)c1ccccn1	-	-	.	.	-
CCOc1ccc(C2c3c(oc4cc(C)c(C)cc4c3=O)C(=O)N2c2ccccn2)cc1 (stereo not given)	.	-	-	-	-
CCn1cc([N+](=O)[O-])c(C(=O)Nc2ccn(Cc3ccccc3)n2)n1	-	-74	-	-	-
